aSyn yeast inh = qHTS of alpha-syn Inhibitors; Yeast expressing alpha-synuclein, growth rescue, BacTiter-Glo, 24 h; Potency, µM (titrated, usually from 46.1 µM), for the others: top-dose growth rescue (activation), most hits filed as activators; 370,000 tested, 0.14% active; AID 652106, 2013; further: % of control where 0% means no effect; nearly all actives have a fitted effect of over 65% in size
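Galactose-induced alpha-syn yeast (OD600=0.02, raffinose-pregrown) + pinned cpd, 24 hr, 30 deg C; growth by BacTiter-Glo luminescence. Growth restoration scores as activation.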
FUS suppressor = qHTS for Suppressors of FUS Proteinopathy: Primary screen using FUS-linked yeast assay; S. cerevisiae FUS-expressing, growth rescue, OD600, 24 h; Potency, µM (doses to about 76.6 µM), most hits filed as activators; 390,000 tested, 0.24% active;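 further: plate controls were DMSO vehicle for no effect and reference control for full effect; nearly all actives have a fitted effect of over 55% in size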
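Steps: raffinose overnight preculture; dilution to OD 0.005 in 2% galactose minimal medium; compound addition (concentration series); 24hr at 30C, 99% humidity; absorbance read at 600 nm.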
TDP43 rescue = qHTS of TDP-43 Inhibitors; TDP-43 expressing yeast growth rescue, BacTiter-Glo, 24 h; Potency, µM (top dose mostly 46.1 µM), for the others: at the top dose growth rescue (activation), actives largely listed as activators; 410,000 tested, 1.8% active; AID 652104, 2013; further: % of control where 0% means no effect; nearly all actives have a fitted effect of over 50% in size
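Yeast cells expressing TDP-43 under galactose induction are exposed to compounds for 24 hr at 30 deg C. BacTiter-Glo luminescence measures growth, so protective compounds score as activators.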
Abeta yeast res = qHTS for compounds that reverse cellular toxicity of Amyloid beta (A-beta) peptide in yeast: Primary Screen; 410,000 tested, 0.063% active; yeast expressing A-beta42, growth rescue, OD600, 48 h; response scale: 0% DMSO, 100% iron-clioquinol control; Potency, µM (highest dose often 46.1 µM), usual class: activators; AID 1347071, 2019; further: nearly all actives have a fitted effect of over 55% in size
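Yeast A-beta toxicity model in growth medium with pinned compounds, 48 h at 30 C; growth read as absorbance at 600 nm. Normalized to FeCl3/clioquinol equimolar mix (positive) and DMSO (negative).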
Active calls of the source: *; i = inactive; u = inconclusive; x = no result given; ! = a repeat was not active. Sampled rows, rich in hits. Any-hit rate of the full collection: about 2.1%. The call rests on the fitted dose curve; in most records, active means well fitted curve in the direction sought with a large enough effect; inconclusive means small, poorly fitted or top-dose-only effect, or another doubt; inactive means no such curve, though single readings can be large; an effect the other way counts as inactive or inconclusive. Potency means the concentration at half of the fitted maximal effect.

SMILES | aSyn yeast inh | FUS suppressor | TDP43 rescue | Abeta yeast res
O=[N+]([O-])c1cccc(NP(=O)(Oc2ccccc2)Oc2ccccc2)c1 | u | i | 22.4µM* | i
CC(C)(C)C(O)C(Oc1ccc(Cl)cc1)n1cncn1 (stereo not drawn) | u | i | 2.51µM* | u
CCC(C)C1NC(=O)C(NC(=O)C(CC(C)C)N(C)C(=O)C2CCCN2C(=O)C(C)O)C(C)OC(=O)C(Cc2ccc(OC)cc2)N(C)C(=O)C2CCCN2C(=O)C(CC(C)C)NC(=O)[C@H](C)C(=O)[C@H](C(C)C)OC(=O)CC1O (stereo partly drawn) | 9.6% | x | -15.5% | i
CCC1(C)CC(C(N)=S)CCO1 (stereo not drawn) | -36.3% | i | -94.3% | i
O=C1NC(=O)C(=Cc2ccccc2OCCOc2ccc([N+](=O)[O-])cc2)C(=O)N1 | -17.7% | i | -73.3% | i
COC(=O)C1=C(c2ccc3ccccc3c2)C[C@@H]2CC[C@H]1N2C(=O)N1CCC(C)CC1 | -0.6% | i | 25.1µM* | i
Cc1nc2cc([N+](=O)[O-])ccc2c(=O)n1-c1ccc(Br)cc1 | -1.4% | i | -0.7% | i
Cc1cccc(-n2c(-c3cccs3)nc3ccccc3c2=O)c1 | 11.9% | i | 20µM* | i
CCN(CC)P(=O)(Nc1ccc([N+](=O)[O-])cc1)c1c(C)nn(CCC#N)c1NC(=O)c1ccc(Cl)cc1Cl (stereo not drawn) | 1.0% | i | 5.0% | i
COC(=O)C1=C(c2ccc(OC(F)(F)F)cc2)C[C@@H]2CC[C@H]1N2C(=O)NCc1ccc(F)cc1 | 12.4% | i | 12.6µM* | i
CCC(=NCCCn1ccnc1)c1c(O)n(Cc2ccccc2)c(=O)[nH]c1=O | -2.1% | i | 31.6µM* | i
NC(CCc1ccccc1)c1csc(NC(=O)Nc2ccccc2Oc2ccccc2)n1 (stereo not drawn) | -48.7% | u | 8.7% | i
COc1ccc(C=C2C(=O)NC(=S)NC2=O)cc1OC | -11.2% | i | -13.8% | i
Cc1cccc(Cn2c(SCc3ccc(C(=O)NC4CCCCC4)cc3)nc3cccnc32)c1 | x | i | u | i
COc1cc(Cn2c(=O)oc3ccc(C)cc32)ccc1OC(C)C | -6.2% | i | 35.5µM* | i
O=C(Nc1ccc2nc(SCC(=O)N3CCCc4ccccc43)sc2c1)c1ccccc1F | x | i | u | i
COC(=O)C1=C(c2ccc(F)cc2OCc2ccccc2)C[C@@H]2CC[C@H]1N2C(=O)NCc1ccc(OC)cc1 | 6.5% | i | u | i
COc1ccccc1C(=O)Nc1nnc(-c2ccc(Cl)cc2)o1 | 4.8% | i | 12.6µM* | i
Cc1cccc(OCCn2cccc2/C=C2/C(=O)NC(=O)N(Cc3ccco3)C2=O)c1 | 3.9% | i | 0.8% | i
C[C@H](CCC(=O)O)[C@H]1CC[C@H]2[C@@H]3CC[C@@H]4C[C@H](O)CC[C@]4(C)[C@H]3CC[C@]12C | 5.01µM* | i | 1.1% | i
C[C@@H]1CC[C@H]2[C@@H](C)C(=O)O[C@@H]3O[C@@]4(C)CC[C@@H]1[C@]32OO4 | 0.0% | i | 4.47µM* | i
C[Se]C[C@H](N)C(=O)O | -19.1% | x | x | x
O=[N+]([O-])c1ccc2c(c1)Cc1cc(O)ccc1-2 | 1.2% | x | 3.55µM* | i
CC(=O)[C@H]1CC[C@H]2[C@@H]3CCC4=CC(=O)CC[C@]4(C)[C@H]3CC[C@]12C | 11.3% | i | 35.5µM* | i
NC(=O)CI | 0.6% | x | x | x
SMILES | aSyn yeast inh | FUS suppressor | TDP43 rescue | Abeta yeast res
C[C@H]1COC(=O)[C@@H](Cc2ccc(F)cc2)CC/C=C/C[C@H](CC(=O)N(CCO)Cc2ccccc2)C(=O)N1 | u | i | 17.5% | i
C=CCOC(Cn1ccnc1)c1ccc(Cl)cc1Cl (stereo not drawn) | u | i | 11.2µM* | i
O=C(CN1C(=O)CN=C(c2ccccc2)c2ccccc21)Nc1cccc(C(F)(F)F)c1 | x | u | 35.5µM* | i
O=C(CI)c1ccc(Cl)cc1 | 15.0% | x | x | x
Cc1nc2ccc(NC(=O)C3COc4ccccc4O3)cc2s1 (stereo not drawn) | 0.5% | i | 15.8µM* | i
Cc1ccc(/C=C2\C(=O)NC(=S)N(c3ccc(F)cc3)C2=O)o1 | -0.4% | i | 11.2µM* | i
O=C1NC(=O)C(=Cc2ccc(Oc3ccc([N+](=O)[O-])cc3)cc2)C(=O)N1 | -1.4% | i | 15.8µM* | i
Cc1cccc(OCCn2c(=O)oc3ccc(C)cc32)c1 | 1.1% | i | 14.1µM* | i
Nc1ccc2cc(Br)ccc2c1 | 8.0% | i | 35.5µM* | i
COC(=O)C1=C(c2cccc3c2S(=O)(=O)c2ccccc2-3)C[C@@H]2CC[C@H]1N2C(=O)N1CCc2cc(OC)c(OC)cc2C1 | -0.1% | 20µM* | u | i
Cn1c(C(=O)NCCOc2ccccc2Cl)cc(=O)n(C)c1=O | -6.7% | i | -32.7% | i
CC(=O)C1CCC2C3C(N4CC4)CC4=CC(=O)CCC4(C)C3CCC12C (stereo not drawn) | 0.1% | x | 11.7% | i
C[C@@H]1CCC2[C@@H](C)C(=O)O[C@@H]3OC4(C)CCC1[C@@]23OO4 (stereo partly drawn) | -0.3% | i | 7.94µM* | i
CCOC(=O)c1c(-n2c(C)cc(C=C3C(=O)NC(=S)NC3=O)c2C)sc2c1CCCC2 | -31.3% | i | 17.8µM* | i
NCC(=O)c1ccc2ccccc2c1 | -1.9% | x | x | x
CC(C)(C)n1nnnc1C(c1cc2ccccc2o1)N1CCC2(CC1)C(=O)NCN2c1ccccc1 (stereo not drawn) | 1.4% | u | 22.3% | i
Nc1ccc2c(c1)Cc1cc([N+](=O)[O-])ccc1-2 | u | i | 8.91µM* | i
O=c1c(-c2ccccc2)c(O)c2ccccc2n1-c1ccccc1 | -14.4% | i | 12.6µM* | i
CCOc1ccc2nc(N3CCC(C(=O)N4CCC5(CC4)OCCO5)CC3)sc2c1 | 2.0% | u | 21.1% | i
COC(=O)C1=C(c2ccc(OC(F)(F)F)cc2)C[C@@H]2CC[C@H]1N2C(=O)NC1CCCCC1 | -10.4% | i | 17.8µM* | i
O=C(Nc1cccc(C(F)(F)F)c1)C1CCCN1S(=O)(=O)c1cccc2nsnc12 (stereo not drawn) | x | i | u | i
COC(=O)C1=C(c2ccccc2OCc2ccccc2)C[C@@H]2CC[C@H]1N2C(=O)NCc1ccc(N(C)C)cc1 | 18.0% | i | 19.4% | i
CN(N=O)c1ccc(O)c(O)c1 | 1.9% | x | x | x
